Source: PubChem BioAssay (NCATS)
Records with an inconclusive call do not appear. Unless noted, calls follow the shape of the dose curve; as a rule, active = well fitted curve in either direction with a large enough effect (not every such curve was filed as active); inconclusive = small, poorly fitted or top-dose-only effect, or another doubt; inactive = flat fitted curve, though single readings scatter.

Key:
[1] = AP1 Signaling Pathway (AID 357); conditions: ME-180 AP-1-bla reporter, EGF-induced, beta-lactamase ratio, 5 h; at 17.2 µM (top of the series) unless noted;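 also: ME-180 reporter cells stimulated with EGF at its EC50 level; % is scaled to controls: 0 for no effect and ±100 for the full control effect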
Outline: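 A ratiometric CCF4 readout (405 nm excitation; 460 and 530 nm emission) quantified AP-1-driven beta-lactamase in ME-180 cells after 5 h with compound and EC50 EGF; AC50 values were derived for activators and inhibitors.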

[2] = Stat Signaling Pathway (AID 446); conditions: ME-180 SIE beta-lactamase reporter, IL-6 stimulated, 5 h; at 17.2 µM (top of the series) unless noted;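 also: ME-180 cervical cancer cells given 40 pM IL-6 alongside compound; SIE-controlled beta-lactamase reporter measured as 460/530 nm FRET emission ratio; % is scaled to controls: 0 for no effect and ±100 for the full control effect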
Outline: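 Reporter line: ME-180 cervical carcinoma, SIE-beta-lactamase. Treatment: compound with 40 pM IL-6, 5 hrs, 37 C, in low-serum OPTI-MEM with 10 mM HEPES pH 7.3. Detection: 460/530 nm fluorescence.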

[3] = biological target: Glucocorticoid receptor (Homo sapiens) (UniProt P04150); assay: GR-GFP Redistribution (AID 450;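 active = compounds whose dose series gives a full or clear partial fitted curve of increased nuclear translocation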; also: potency is read from the fitted curve at half-maximal effect)
Glucocorticoid receptor (Homo sapiens), sequence (P04150 whole entry, looked up): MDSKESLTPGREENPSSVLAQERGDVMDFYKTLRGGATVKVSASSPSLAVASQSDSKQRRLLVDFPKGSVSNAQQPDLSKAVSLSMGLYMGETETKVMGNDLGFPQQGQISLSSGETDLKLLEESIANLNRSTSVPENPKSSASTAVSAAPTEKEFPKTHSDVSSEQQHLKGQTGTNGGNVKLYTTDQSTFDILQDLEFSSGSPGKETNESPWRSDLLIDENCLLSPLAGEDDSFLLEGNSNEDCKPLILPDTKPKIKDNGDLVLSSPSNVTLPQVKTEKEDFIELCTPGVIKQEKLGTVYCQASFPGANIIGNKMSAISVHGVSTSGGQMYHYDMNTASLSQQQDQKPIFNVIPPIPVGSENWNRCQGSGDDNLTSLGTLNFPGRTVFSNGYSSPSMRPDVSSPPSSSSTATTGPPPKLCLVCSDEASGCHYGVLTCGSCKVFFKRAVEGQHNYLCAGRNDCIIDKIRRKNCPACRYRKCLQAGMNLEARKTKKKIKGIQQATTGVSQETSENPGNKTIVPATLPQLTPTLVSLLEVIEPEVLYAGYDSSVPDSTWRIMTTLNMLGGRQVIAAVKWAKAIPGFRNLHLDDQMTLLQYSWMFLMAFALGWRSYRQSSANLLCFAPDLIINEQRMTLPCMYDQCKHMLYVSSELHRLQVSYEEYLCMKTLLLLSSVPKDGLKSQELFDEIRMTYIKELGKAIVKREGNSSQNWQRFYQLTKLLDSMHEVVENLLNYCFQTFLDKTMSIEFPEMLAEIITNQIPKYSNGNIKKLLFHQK

Cc1ccc(SCc2c(C#N)c3ccccc3n2C)cc1
inactive: activity change, negative = inhibition [1] -29.6% | activity, negative = inhibition [2] -15.3% | Potency [3] > 20.6 µM

CCCOc1cc(CN2CCCCC2)cc(C(C)=O)c1
inactive: activity change, negative = inhibition [1] 27.9% | activity, negative = inhibition [2] 7.32% | Potency [3] > 20.6 µM

C/C(NC(=O)c1cccs1)=C1\C(=O)C[C@@H]2[C@H]1C2(C)C
inactive: activity change, negative = inhibition [1] -9.31% | activity, negative = inhibition [2] -12.2% | Potency [3] > 20.6 µM

CC(C)C(=O)N1CCN(c2nc(-c3ccccc3)c3c(c2C#N)CC(C)(C)OC3)CC1
inactive: activity change, negative = inhibition [1] -2.44% | activity, negative = inhibition [2] 9.79% | Potency [3] > 20.6 µM

OCCNc1nc(-c2ccccc2)c2ccccc2n1
inactive: activity change, negative = inhibition [1] -11.6% | activity, negative = inhibition [2] -4.38% | Potency [3] > 20.6 µM

CCc1c(C)c2cc(Cl)c(O)c(CN3CCCCC3)c2oc1=O
inactive: activity change, negative = inhibition [1] 3.67% | activity, negative = inhibition [2] 11.7% | Potency [3] > 20.6 µM

Cc1ccccc1OCc1nc2ccccc2c(=O)n1NC(=O)c1ccco1
inactive: activity change, negative = inhibition [1] 4.16% | activity, negative = inhibition [2] 1.48% | Potency [3] > 20.6 µM

CC(=O)OCC(=O)[C@@]1(O)CC[C@H]2[C@@H]3CCC4=CC(=O)CC[C@]4(C)[C@H]3[C@@H](O)C[C@@]21C
inactive: activity change, negative = inhibition [1] 11.1% | activity, negative = inhibition [2] -11.6% | Potency [3] > 20.6 µM

CCCCc1c(O)nc(SCCN(C)C)n(-c2ccccc2)c1=O
inactive: activity change, negative = inhibition [1] 10% | activity, negative = inhibition [2] 2.07% | Potency [3] > 20.6 µM

COC(=O)CSc1nc2sc3c(c2c(=O)n1C1CCCCC1)CCN(C)C3
inactive: activity change, negative = inhibition [1] -11.2% | activity, negative = inhibition [2] -5.31% | Potency [3] > 20.6 µM

CC1(C)Cc2c(sc(NC(=O)c3ccc(Br)o3)c2C#N)CO1
inactive: activity change, negative = inhibition [1] -3.32% | activity, negative = inhibition [2] -9.34% | Potency [3] > 20.6 µM

CC1(C)Cc2nc3sc4c(N(CCO)CCO)ncnc4c3cc2CO1
inactive: activity change, negative = inhibition [1] 1.68% | activity, negative = inhibition [2] -5.3% | Potency [3] > 20.6 µM

COc1cc([C@@H]2[C@H]3CNCC=C3C(C#N)=C(N)C2(C#N)C#N)ccc1OC(C)C
inactive: activity change, negative = inhibition [1] 14% | activity, negative = inhibition [2] 10.8% | Potency [3] > 20.6 µM

CC1(C)Cc2c(C#N)c(SCC(=O)c3ccccc3)nc(N3CCCC3)c2CO1
inactive: activity change, negative = inhibition [1] 24.5% | activity, negative = inhibition [2] 6.65% | Potency [3] > 20.6 µM

CN=C(c1ccco1)n1c(=S)nc(-c2ccco2)n(C)c1=S
inactive: activity change, negative = inhibition [1] 10.9% | activity, negative = inhibition [2] 15.6% | Potency [3] > 20.6 µM

COc1cc2c(C(=O)N3CCN(c4ccccc4)CC3)c(C)oc2cc1Br
inactive: activity change, negative = inhibition [1] 3.59% | activity, negative = inhibition [2] -12.8% | Potency [3] > 20.6 µM

COc1cccc(CNc2ccc(Br)cn2)c1O
inactive: activity change, negative = inhibition [1] -25.3% | activity, negative = inhibition [2] -14.6% | Potency [3] > 20.6 µM

COc1cc(-c2nn3c(-c4cccnc4)nnc3s2)cc(OC)c1OC
inactive: activity change, negative = inhibition [1] -0.374% | activity, negative = inhibition [2] -7.44% | Potency [3] > 20.6 µM

Cc1cccc(OCCN2CSC(=S)N(C)C2)c1
inactive: activity change, negative = inhibition [1] -16.7% | activity, negative = inhibition [2] -7.42% | Potency [3] > 20.6 µM

Cc1cccc(NC(=O)c2c(C)cc(=O)oc2C)n1
inactive: activity change, negative = inhibition [1] -0.882% | activity, negative = inhibition [2] 4.29% | Potency [3] > 20.6 µM

CC(C)C(=O)N1CCN(c2nc(-c3ccccc3)c3c(c2C#N)CCCC3)CC1
inactive: activity change, negative = inhibition [1] -14.8% | activity, negative = inhibition [2] -9.28% | Potency [3] > 20.6 µM

O=S(=O)(c1cccc(-c2csc(-c3ccccc3)n2)c1)N1CCOCC1
inactive: activity change, negative = inhibition [1] -13.8% | activity, negative = inhibition [2] -9.15% | Potency [3] > 20.6 µM

COc1ccc(C(=O)Nc2cccnc2)cc1C(=O)Nc1cccnc1
inactive: activity change, negative = inhibition [1] 3.61% | activity, negative = inhibition [2] -4.76% | Potency [3] > 20.6 µM

C=CCOc1ccc(/C(O)=C2\C(=O)C(=O)N(CCN(C)C)C2c2cccs2)cc1 (stereo unspecified)
inactive: activity change, negative = inhibition [1] -5.42% | activity, negative = inhibition [2] -3.79% | Potency [3] > 20.6 µM

N#Cc1c(N2CCOCC2)nc(N2CCCCC2)c2c1CCN(C1CCCCC1)C2
inactive: activity change, negative = inhibition [1] -8.29% | activity, negative = inhibition [2] 4.09% | Potency [3] > 20.6 µM

CC1(C)Cc2c(c(-c3ccco3)[nH]c(=O)c2C#N)CS1
inactive: activity change, negative = inhibition [1] -2.31% | activity, negative = inhibition [2] 11.6% | Potency [3] > 20.6 µM

Cc1nc(/N=C(\N)Nc2ccccc2)nc2ccccc12
inactive: activity change, negative = inhibition [1] -14.5% | activity, negative = inhibition [2] -26.3% | Potency [3] > 20.6 µM

CCOC(=O)C1=C(CSc2nc(-c3ccncc3)ccc2C#N)OC(N)=C(C#N)C1c1cccnc1 (stereo unspecified)
inactive: activity change, negative = inhibition [1] 20.1% | activity, negative = inhibition [2] -14.4% | Potency [3] > 20.6 µM

CC1(C)CC(=O)C(C=NCCN2CCN(CCc3ccccc3)CC2)=C(O)C1
inactive: activity change, negative = inhibition [1] 2.91% | activity, negative = inhibition [2] -3.07% | Potency [3] > 20.6 µM

CCCCCCCCCCCCCCCC(O)C(N)CO (stereo unspecified)
inactive: activity change, negative = inhibition [1] -23.5% | activity, negative = inhibition [2] 7.16% | Potency [3] > 20.6 µM

O=C(NCc1cccnc1)/C(=N\O)c1ccccc1
inactive: activity change, negative = inhibition [1] -8.53% | activity, negative = inhibition [2] 0.749% | Potency [3] > 20.6 µM

CC1CN(C2CCN(C(=O)c3ccccc3Cl)CC2)CC(C)O1 (stereo unspecified)
inactive: activity change, negative = inhibition [1] 6.4% | activity, negative = inhibition [2] 1.52% | Potency [3] > 20.6 µM

CC(C)Sc1nnc2n(CCc3ccccc3)c(=O)c3c4c(sc3n12)COC(C)(C)C4
inactive: activity change, negative = inhibition [1] -19.5% | activity, negative = inhibition [2] -3.01% | Potency [3] > 20.6 µM

CC(=O)Nc1ccc(Oc2ccc3nc(C)[nH]c3c2)cc1
inactive: activity change, negative = inhibition [1] -4.84% | activity, negative = inhibition [2] -5.58% | Potency [3] > 20.6 µM

CCOC(=O)CSC1=C(C#N)C(=O)NC2(CCCCC2)S1
inactive: activity change, negative = inhibition [1] -9.68% | activity, negative = inhibition [2] 8.1% | Potency [3] > 20.6 µM

CCCCCCn1c(SCCN2CCOCC2)nc2c1c(=O)[nH]c(=O)n2C
inactive: activity change, negative = inhibition [1] -17.8% | activity, negative = inhibition [2] -0.329% | Potency [3] > 20.6 µM

CCC(=O)N[C@@H]1CC(C(C)(C)NC(=O)CC)CC=C1C (stereo partly specified)
inactive: activity change, negative = inhibition [1] 8.41% | activity, negative = inhibition [2] 0.886% | Potency [3] > 20.6 µM
